Experimental findings from PubChem BioAssay (NCI) are described below.

This is part of a sample that, as a whole, favours compounds with a hit. Of some 83,000 tested, about 20% had one in any assay.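 Growth was measured after 48 h exposure to one concentration of compound in 96-well plates. Values under 10 count as active.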 A number with no mark means an inactive call. Active and inactive are the calls of the source.

The subject of the assay is MDA-MB-231 breast. Briefly: NCI-60 one-dose screen, 48 h (100 = growth as untreated, 0 = no growth, -100 = all killed). Conditions: 10 µM.
With `CCCCCCCNc1nc(C=O)ncc1-c1ccc(C(F)(F)F)cc1`, the growth was 117%. With `C#Cc1ccc(-n2c(/C=C/c3ccc4ccccc4n3)nc3ncccc3c2=O)cc1`, the growth was -41.2% (active).

As for `O=C1c2ccc3c4c(ccc(c24)C(=O)N1CCNCc1ccccc1)C(=O)N(CCNCc1ccccc1)C3=O`, the growth was 39.9%. With `CCN(CC)Cc1cc(Nc2ccnc3cc(Cl)ccc23)ccc1OC` the figure was 55.7%; with `Nc1ccc2c(c1)C1(CCC2)NC(=O)NC1=O` (stereo unspecified), 101%. As for `O=C(Nc1cccc(Cl)c1)Nc1nccs1`, the growth is 93.2%. Regarding `N=C(N)c1ccc(-c2ccc(-c3cccs3)s2)s1`, the growth is -74.3% (active). In the case of `O=C1NC(=O)N(Cc2ccccc2)CC1Br` (stereo unspecified), the growth was 89.3%. Next, `COc1cc(C(=O)N2CCN(c3ccccc3OC)CC2)c(N)cc1OCCCN1CCN(c2ccccc2OC)CC1`: 80.3%.

Regarding `CN(C)CCN=c1nc2c(c(N)n1-c1ccccc1)c(=S)n(-c1ccccc1)c(=S)n2-c1ccccc1`, the growth was -13% (active). With `CCOC(=O)c1ccc(NC(=O)Nc2ncc(Cl)cc2Cl)cc1` the figure was 94%; with `CN(C)N=Nc1nn(C(=O)Nc2ccc(Cc3ccccc3)cc2)c2ccccc12`, 58.2%. Take `CC(=O)N(C)c1ccc(Nc2ccc(Nc3ccc(N(C)C(C)=O)cc3)c3c2C(=O)c2ccccc2C3=O)cc1`: the growth was 49.3%.

Regarding `CCOC(=O)C1(CC(C)C)CCOC1=O` (stereo unspecified), the growth is 109%.

Consider `COc1ccc2c(c1)nc(N)c1c3cccnc3cn21`, for which the growth is 22.4%. In the case of `CSCCCNC(=O)c1ccc2c(c1)/C(=C/c1[nH]c(C)cc1C)C(=O)N2`, the growth is 20.9%.
